PGE2 EP2 inh: human EP2 receptor antagonists, primary screen, TR-FRET cAMP, C6 glioma cells. 260,000 tested, 0.52% active. C6 glioma cells expressing human EP2; cells stimulated with saturating PGE2. inhibition, % at 25 µM. Prostaglandin E2 receptor EP2 subtype (Homo sapiens), P43116;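 active means percent inhibition above 40 after rounding to a whole number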;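 further: rat C6 glioma host cells with rolipram phosphodiesterase inhibitor present; the protocol text gives 20 µM as final concentration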
Target sequence (P43116 whole entry, looked up): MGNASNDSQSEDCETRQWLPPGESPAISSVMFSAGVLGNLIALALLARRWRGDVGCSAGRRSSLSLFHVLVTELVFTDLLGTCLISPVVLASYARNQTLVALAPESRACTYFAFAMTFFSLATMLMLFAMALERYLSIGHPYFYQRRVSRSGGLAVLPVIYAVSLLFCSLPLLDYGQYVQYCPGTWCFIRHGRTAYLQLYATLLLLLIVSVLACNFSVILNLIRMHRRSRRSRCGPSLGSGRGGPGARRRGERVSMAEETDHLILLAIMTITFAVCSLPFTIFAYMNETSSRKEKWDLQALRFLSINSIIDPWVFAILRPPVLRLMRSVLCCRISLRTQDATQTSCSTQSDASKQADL
HMGR II inh: inhibitors of E. faecalis class II HMGR, primary screen, biochemical, Enterococcus faecalis. HMG-CoA reductase (Enterococcus faecalis, mvaE). purified E. faecalis HMGR, NADPH absorbance 340 nm kinetic. inhibition, % at 10 µM. 190,000 tested, 0.41% active;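 active means inhibition above a set limit, the median over all tested compounds plus 3 SD, cut at about 9.5% in these data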;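 further: enzyme runs in reverse so mevalonate oxidation gives rising NADPH absorbance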
EP2 modulator: EP2 receptor modulators, cAMP readout, primary screen, cell-based, HTRF cAMP, PGE2 stimulation; 260,000 tested, 0.83% active; Prostaglandin E2 receptor EP2 subtype (Homo sapiens), P43116; EP2-expressing cells, cAMP HTRF FRET, PGE2 co-stimulation; induction, % at 25 µM;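 active means compounds whose cAMP rise, as percent of the full-agonist control response, exceeds 60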;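 further: rat C6 glioma line stably carrying human EP2 under a CMV promoter; the protocol text gives 20 µM as final concentration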
Calpain2 inh: inhibitors of pig calpain II, primary screen, biochemical, fluorogenic peptide substrate, 1536-well. inhibition, % at 16 µM. AID 1236, 2008. 220,000 tested, 0.37% active. purified calpain II, 30 min;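 active means inhibition above about 50%, limit read from the data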
Furin inh: human furin inhibitors, primary screen, biochemical, fluorescence intensity; P09958; purified furin, fluorogenic substrate cleavage; inhibition, % at 20 µM or 30 µM; 220,000 tested, 0.061% active; AID 463115, 2010; in the data active means inhibition above about 25%
Hits are given with their value; - = inactive; . = no result shown; ! = a repeat was not active. The list is not random: actives were taken first. Their share in the collection is about 1.9%.

SMILES | PGE2 EP2 inh | HMGR II inh | EP2 modulator | Calpain2 inh | Furin inh
CN1CCN(c2nc3ccccn3c(=O)c2/C=C(\C#N)S(=O)(=O)c2ccccc2)CC1 | - | . | - | - | -
O=C(Nc1ccccc1N1CCCCC1)c1cccs1 | - | - | 61 | - | -
COc1ccc(C(=O)CCN2CCCCCC2)cc1 | - | - | - | - | -
O=C(CN1CCC(c2ccc3c(c2)OCO3)CC1)NC1CCCCC1 | . | . | - | . | .
C/C(N[O-])=C(\C)[N+]([O-])=[Fe].CC(=N\[O-])/C(C)=N/[O-].[NH2-].c1c[nH+]c[n-]1 | 44.4 | . | - | . | .
O=C(CC(c1ccccc1)c1ccccc1)Nc1nn[nH]n1 | - | - | - | - | -
CCc1ccc2[nH]c(=O)c(CN(Cc3ccccc3)Cc3nnnn3C3CCCCC3)cc2c1 | - | . | 74 | . | .
CC1(C)OC(=O)C(=Cc2ccc(-c3ccc(S(N)(=O)=O)cc3)o2)C(=O)O1 | 43 | - | - | - | -
COC(=O)[C@H](Cc1ccccc1)NC(=O)O[C@@H]1C(=O)c2cc(Br)ccc2O[C@H]1c1cccc(OC)c1 | . | 11 | - | - | -
O=C1c2ccccc2C(Nc2ccccc2)N1Cc1ccc2c(c1)OCO2 (stereo not drawn) | - | . | 72 | - | -
COc1ccccc1C(=O)O/N=C(/C)c1ccc(N2C(=O)C3CCCCC3C2=O)cc1 (stereo not drawn) | - | - | - | 54 | -
O=C(Nc1ccc(C(=O)O)cc1)/C(=C/c1cccc(Br)c1)NC(=O)c1ccco1 | - | - | 62.7 | - | -
COc1ccccc1OCCC(=O)OCC(=O)Nc1cc(S(=O)(=O)N2CCOCC2)ccc1Cl | - | - | - | - | -
O=C(Cc1cccc(F)c1)N1CCC(Cn2nc(-c3ccco3)ccc2=O)CC1 | . | . | - | . | .
CC(=O)O[C@@H]1CC[C@@]2(C)C(C[C@@H](OC(C)=O)[C@@]3(C)C4=CC(=O)O[C@@H](c5ccoc5)[C@]4(C)CCC23)C1(C)C (stereo partly drawn) | - | . | - | . | .
[O-][n+]1cccc2c(Br)cc(Br)c(O)c21 | - | 9.9 | - | - | -
CCOC(=O)Nc1cccc(Nc2ccccc2)c1 | - | - | 62 | - | -
CCOc1ccc(CC(=O)N2CCC(O)(c3ccccn3)CC2)cc1 | . | . | - | . | .
Cc1cc(C)c2cc(C(c3nnnn3C3CCCCC3)N3CCc4ccccc43)c(=O)[nH]c2c1 (stereo not drawn) | - | . | - | . | .
CC1(C)N=C(N)N=C(N)N1c1cccc(OCc2cccc([N+](=O)[O-])c2)c1 | 47 | . | - | . | .
COc1cc(OC)cc(C(=O)N2CCC(C(=O)Nc3ccc(C(F)(F)F)cc3)CC2)c1 | - | . | - | . | .
COC(=O)c1ccc(-c2ccco2)n1Cc1nc(-c2ccc(OC)c(OC)c2)oc1C | - | - | - | - | -
N#Cc1c(N2CCOCC2)nc(-c2ccco2)c2c1CCCC2 | - | - | - | - | -
COC(=O)C1=CN(C2CC2)C=C(C(=O)OC)C1c1ccc(C(=O)OC)cc1 | - | - | 61 | - | -
Cn1c(=O)c2c(SCc3ccccc3)nc(C3CC3)nc2n(C)c1=O | - | . | 73 | - | -
SMILES | PGE2 EP2 inh | HMGR II inh | EP2 modulator | Calpain2 inh | Furin inh
COc1ccc(CNc2oc(COc3ccc(Cl)cc3)nc2C#N)cc1 | - | - | - | 54 | -
COC(=O)c1cccc(S(=O)(=O)N(Cc2cccs2)Cc2cc3cc(OC)ccc3[nH]c2=O)c1 | 46 | . | - | . | .
CC(C)c1ccc(CNc2ccc([N+](=O)[O-])cn2)cc1 | - | - | - | 94 | -
COc1ccc2[nH]c(=O)c(CN(CC3CCCO3)C(=O)Nc3ccc(F)cc3)cc2c1 (stereo not drawn) | 41.0 | - | - | - | -
Cc1ccc2nsnc2c1N | - | 18.1 | - | - | -
O=C(c1cccs1)N1N=C(c2ccc(O)cc2)CC1c1ccccc1 (stereo not drawn) | - | - | 64.5 | - | -
CC1Cc2nc(SCC(=O)NC3CCCCC3)n(C)c(=O)c2S1 (stereo not drawn) | 98.1 | - | - | - | -
CCc1nnc(NC(=O)CSc2nc3c(c(=O)n2C)SC(C)C3)s1 (stereo not drawn) | - | - | - | - | -
Cc1ccc2[nH]c(=O)c(CN(Cc3ccc(F)cc3)Cc3nnnn3C3CCCC3)cc2c1 | - | . | 63 | . | .
O=S1(=O)N[C@H]2CC[C@H]3NS(=O)(=O)N[C@H]4CC[C@@H](N1)N4S(=O)(=O)N23 | 45.3 | . | - | . | .
Fc1ccc(C2=NN(c3ccccc3)C(c3ccco3)C2)cc1 (stereo not drawn) | - | 13 | - | - | -
CCOc1cc(NC(=O)c2ccccn2)c(OCC)cc1NC(=O)c1ccc(C)cc1 | - | 13 | - | - | -
CC(C)c1onc(C(=O)Nc2cccnc2Cl)c1[N+](=O)[O-] | - | - | - | 55.7 | -
O=C(Nc1ccccc1Cl)c1cccs1 | - | - | - | - | -
CCOC(=O)c1sc(NC(=O)CSc2nccc(=O)[nH]2)nc1C | - | . | - | . | .
COc1ccc(OC)c(CC(=O)N2CCC(C(=O)c3cccnc3)CC2)c1 | - | . | - | . | .
C[N+](C)(C)c1ccc([C@H](N)C(=O)O)cc1 | - | . | - | . | .
Cc1ccc(SCC(=O)Nc2ccc3c(c2)OCO3)cc1 | - | . | - | . | .
C/C(N[O-])=C(\C)[N+]([O-])=[Cu].C/C(N[O-])=C(\C)[N+]([O-])=[Cu].CC(=N\[O-])/C(C)=N/[O-].CC(=N\[O-])/C(C)=N/[O-] | 55.8 | . | - | . | .
CCOC(=O)NC(=O)CSc1nnnn1-c1ccccc1 | - | - | - | - | 37.6
Cc1ccc(C(C)C(=O)N2CCC(c3ccnc4nc(C(F)(F)F)nn34)CC2)cc1 (stereo not drawn) | . | . | - | . | .
CC(=O)O[C@@H]1CC[C@]2(C)C(=C[C@H]([C@@H]3C=C4C[C@@H](OC(C)=O)CC[C@]4(C)C4=C3[C@@H]3C[C@@H]5O[C@@]6(CC[C@H](C)CO6)[C@@H](C)[C@@H]5[C@@]3(C)CC4)C3=C2CC[C@@]2(C)[C@@H]4[C@@H](C)[C@]5(CC[C@H](C)CO5)O[C@@H]4C[C@H]32)C1 | 40 | . | - | . | .
N=C(N)SCCc1ccccn1 | 44! | . | - | . | .
CCc1cc2cccc(C)c2nc1SCC(=O)N1CCOCC1 | - | . | - | . | .
Cc1ccc(N2N=C(c3ccc(F)cc3)CC2c2ccco2)cc1 (stereo not drawn) | - | - | - | - | -
SMILES | PGE2 EP2 inh | HMGR II inh | EP2 modulator | Calpain2 inh | Furin inh
Cc1cc(C)n(CCC(=O)N[C@H](Cn2nc(-c3ccc(F)c(F)c3)ccc2=O)C(C)C)n1 | . | . | - | . | .
CN(CC(=O)O)Cc1c(O)c(Cl)cc(Cl)c1Cl | - | . | - | . | .
Cc1ccc(NS(=O)(=O)c2ccc(NC(=O)c3cccs3)cc2)c(C)c1 | - | - | - | - | -
Cc1ccc(CNC(=O)c2ccc3c(=O)n(CC4CCCO4)c(=S)[nH]c3c2)cc1 (stereo not drawn) | - | - | - | 81.5 | -
Cc1ccc(S(=O)(=O)NNC(=O)CCCCC(=O)NNS(=O)(=O)c2ccc(C)cc2)cc1 | - | 13 | - | - | -
CCN(CC)CCOc1nc(C)nc2c1oc1ccccc12 | - | 14 | - | - | -
FC(F)(F)c1ccc2c(c1)C1C=CCC1C(c1cccnc1)N2 (stereo not drawn) | - | . | - | . | .
COC(=O)[C@H]1CN(C(=O)c2cnn(C(C)C)c2)C[C@@H]1c1ccc(F)cc1 | . | . | - | . | .
Cc1cc(C)c(NC(=O)Cn2cc3c(n2)CCCC3)c(C)c1 | - | - | - | 69 | -
Cc1ccc(NC(=O)CN(C)C(=O)CCCN2C(=O)c3ccccc3C2=O)cc1 | - | - | - | 59.8 | -
